Assay results: PubChem BioAssay (Tox21)
Values joined by “and” are separate entries in the source; they are usually repeats but may differ in a detail not shown here. Equal entries are not always repeated. Inconclusive results are not listed. Active and inactive are the calls of the source. Unless noted, calls come from the whole dose curve; as a rule, active = well fitted curve in the direction sought with a large enough effect in the repeat runs; inconclusive = weak or mixed curves; inactive = no such curve, though single readings can be large; an effect the other way counts as inactive or inconclusive.

How the values were obtained:
[1] = qHTS assay to identify small molecule antagonists of the estrogen related receptor (ERR) signaling pathway from Tox21 library - cell viability counter screen (AID 1224834); note: nearly all actives have a fitted effect of over 30% in size
Procedure, shortened: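 ERR cells, 2,000/well; 6 h settle at 37 C/5% CO2; pin-tool compound transfer in DMSO; 17.5 h at 37 C; CellTiter-Fluor, 30 min; fluorescence intensity.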

[2] = biological target: Luciferin 4-monooxygenase (Photinus pyralis) (UniProt P08659); assay: qHTS assay to identify small molecule inhibitors of firefly luciferase (AID 1224835); note: nearly all actives have a fitted effect of over 25% in size; note: potency is the fitted concentration of half-maximal effect; for activity change, negative = inhibition: series mostly up to about 120 µM
Luciferin 4-monooxygenase (Photinus pyralis), sequence (P08659 whole entry, looked up): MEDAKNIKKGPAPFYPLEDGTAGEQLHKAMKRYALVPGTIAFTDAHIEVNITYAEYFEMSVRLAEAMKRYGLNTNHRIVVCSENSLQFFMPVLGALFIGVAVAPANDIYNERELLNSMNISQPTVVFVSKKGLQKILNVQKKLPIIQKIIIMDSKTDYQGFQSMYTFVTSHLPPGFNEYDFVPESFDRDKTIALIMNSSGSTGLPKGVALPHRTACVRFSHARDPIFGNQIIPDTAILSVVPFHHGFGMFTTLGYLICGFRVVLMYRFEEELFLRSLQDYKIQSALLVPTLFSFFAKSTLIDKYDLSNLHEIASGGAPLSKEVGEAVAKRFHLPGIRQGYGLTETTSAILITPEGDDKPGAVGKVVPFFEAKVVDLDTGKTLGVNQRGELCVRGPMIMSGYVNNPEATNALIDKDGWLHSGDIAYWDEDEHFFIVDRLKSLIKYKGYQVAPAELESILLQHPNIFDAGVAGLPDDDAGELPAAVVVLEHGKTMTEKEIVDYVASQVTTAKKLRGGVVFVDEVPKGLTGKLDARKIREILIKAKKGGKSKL
Procedure, shortened: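 Inhibition of purified Photinus luciferase is measured by luminescence. Substrate levels (D-luciferin, ATP) sit at their KM values. Each compound is tested in a concentration series.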

[3] = qHTS assay to identify small molecule agonists of the constitutive androstane receptor (CAR) signaling pathway - cell viability counter screen (AID 1224836); note: series mostly up to about 92 µM; nearly all actives have a fitted effect of over 45% in size
Procedure, shortened: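 Compound titrations (15 concentrations) went onto HepG2-CYP2B6-hCAR cells 4 h after seeding, alongside PK11195 at a final 0.75 uM; a 23 h, 37 C/5% CO2 incubation preceded CellTiter-Fluor viability measurement.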

[4] = qHTS assay to identify small molecule antagonists of the constitutive androstane receptor (CAR) signaling pathway - cell viability counter screen (AID 1224837); note: series mostly up to about 92 µM; nearly all actives have a fitted effect of over 45% in size
Procedure, shortened: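 Viability was measured with CellTiter-Fluor in a HepG2 line carrying stably transfected hCAR and a CYP2B6-2.2kb construct. Cells were exposed for 23 hr at 37 C to 15 compound concentrations with 50 nM CITCO as agonist.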

[5] = biological target: Nuclear receptor subfamily 1 group I member 3 (Homo sapiens) (UniProt Q14994); assay: qHTS assay to identify small molecule antagonists of the constitutive androstane receptor (CAR) signaling pathway (AID 1224838);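 note: HepG2 cells stably expressing hCAR with CYP2B6 luciferase reporter stimulated by CITCO; nearly all actives have a fitted effect of over 40% in size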
Nuclear receptor subfamily 1 group I member 3 (Homo sapiens), sequence (Q14994 whole entry, looked up): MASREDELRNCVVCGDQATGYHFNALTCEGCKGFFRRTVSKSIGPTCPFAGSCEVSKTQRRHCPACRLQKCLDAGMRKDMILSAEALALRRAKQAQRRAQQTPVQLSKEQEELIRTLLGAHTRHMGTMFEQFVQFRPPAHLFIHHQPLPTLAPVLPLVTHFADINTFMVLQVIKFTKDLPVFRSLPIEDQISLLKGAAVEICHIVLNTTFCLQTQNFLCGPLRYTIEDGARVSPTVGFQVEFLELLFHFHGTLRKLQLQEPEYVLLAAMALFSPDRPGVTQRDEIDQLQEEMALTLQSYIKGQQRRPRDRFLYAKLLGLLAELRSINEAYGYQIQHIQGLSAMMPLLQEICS
Procedure, shortened: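 Antagonist mode used CITCO at a final 50 nM to activate CAR in human hepatoma HepG2 cells carrying stable hCAR and a 2.2 kb CYP2B6 promoter-luciferase construct. Compounds were tested at 15 concentrations over 24 h, with luminescence as the end point.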

[6] = biological target: Nuclear receptor subfamily 1 group I member 3 (Homo sapiens) (UniProt Q14994); assay: qHTS assay to identify small molecule agonists of the constitutive androstane receptor (CAR) signaling pathway (AID 1224839); note: nearly all actives have a fitted effect of over 15% in size; note: potency is the fitted concentration of half-maximal effect; for activation: series mostly up to about 92 µM
Procedure, shortened: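 In this screen, CAR-driven CYP2B6 promoter activity is measured by luminescence in HepG2-CYP2B6-hCAR cells after 24 h with test compounds and 0.75 uM PK11195 (final concentration).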

[7] = qHTS assay to identify small molecule antagonists of the estrogen related receptor signaling pathway with the pleiotropic PPARgamma coactivator (PGC) from Tox21 10K library (AID 1224841; call rule not given here; note: series mostly up to about 92 µM; actives are mostly falling curves and most rising ones were filed inactive; nearly all actives have a fitted effect of over 50% in size)
Procedure, shortened: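 Steps: plate 2,000 PGC/ERR cells per well; incubate 6 h at 37 C with 5% CO2; transfer compounds from DMSO stocks by pin tool; incubate 18 h at 37 C; add One-Glo; measure luminescence 30 min later.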

[8] = qHTS assay to identify small molecule agonists of the estrogen related receptor signaling pathway with the pleiotropic PPARgamma coactivator (PGC) from Tox21 10K library (AID 1224842); note: nearly all actives have a fitted effect of over 15% in size
Procedure, shortened: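 Luminescence from One-Glo (30 min, room temperature) measured after PGC/ERR cells had 18 h at 37 C with pinned compound (23 nL in DMSO). Cells had been seeded at 2,000 per well and pre-incubated 6 h.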

[9] = qHTS assay to identify small molecule antagonists of the estrogen related receptor signaling pathway with the pleiotropic PPARgamma coactivator (PGC) from Tox21 10K library - cell viability counter screen (AID 1224840; active = well fitted cell-killing curve with a large enough effect in the repeat runs, not every such curve was filed as active; note: nearly all actives have a fitted effect of over 40% in size)
Procedure, shortened: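 Multiplexed viability counter screen in the PGC/ERR cell line: cells treated with DMSO-dissolved compounds for 17.5 hours at 37 C, then viability measured as CellTiter-Fluor fluorescence.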
% is set by controls: 0 for no effect and ±100 for the full control effect.

C=CCOCC(CC)(CO)COCC=C
inactive: Potency [1] | Potency [2] | Potency [3] | Potency [4] | Potency [5] | Potency [6] | Potency [7] | outcome [8]

CCOC(=O)c1cccc(N)c1
inactive: Potency [1] | Potency [2] | Potency [3] | Potency [4] | Potency [5] | Potency [6] | outcome [8]

CN1CCC(=C2c3ccccc3CC(=O)c3sccc32)CC1
inactive: Potency [1] | Potency [2] | Potency [3] | Potency [4] | Potency [6]

CCOC(=O)c1c(C)n(C)c2ccc(O)cc12
inactive: Potency [1] | Potency [2] | Potency [3] | Potency [4] | Potency [5] | Potency [6] | Potency [9] | outcome [8]

OCCOc1ccc(OCCO)cc1
inactive: Potency [1] | Potency [2] | Potency [3] | Potency [4] | Potency [5] | Potency [6] | Potency [7] | outcome [8]

CC(=O)c1ccccc1O
inactive: Potency [1] | Potency [2] | Potency [3] | Potency [4] | Potency [5] | Potency [6] | outcome [8]

NS(=O)(=O)c1cc2c(cc1Cl)NC(C1CC3C=CC1C3)NS2(=O)=O (centres undefined)
inactive: Potency [1] | Potency [2] | Potency [3] | Potency [4] | Potency [6] | Potency [9]

O=C1CCCCCCCCCCCN1
inactive: Potency [1] | Potency [2] | Potency [3] | Potency [4] | Potency [5] | Potency [9]

CN(C)CCCNCCCN(C)C
inactive: Potency [1] | Potency [2] | Potency [3] | Potency [4] | Potency [5] | Potency [6] | Potency [7] | outcome [8]

CC(=O)CC(C)C
inactive: Potency [1] | Potency [2] | Potency [3] | Potency [4] | Potency [5] | Potency [6] | Potency [9] | outcome [8]

Nc1c[n+](N2CCOCC2)no1
inactive: Potency [1] | Potency [2] | Potency [3] | Potency [4] | Potency [5] | Potency [6] | Potency [9] | outcome [8]

CCCCOCCOCCOCCCC
inactive: Potency [1] | Potency [2] | Potency [3] | Potency [4] | Potency [5] | Potency [6] | outcome [8]

CN1CCCC1
inactive: Potency [1] | Potency [2] | Potency [3] | Potency [4] | Potency [5] | Potency [6] | Potency [7] | outcome [8]

CCC=O
inactive: Potency [1] | Potency [2] | Potency [3] | Potency [4] | Potency [5] | Potency [6] | Potency [9] | outcome [8]

CC(C)=CCCC(C)CC(=O)O (centres undefined)
inactive: Potency [1] | Potency [2] | Potency [3] | Potency [4] | Potency [5] | Potency [6] | Potency [7] | outcome [8]

CCOC(=O)c1ccc(C)cc1
inactive: Potency [1] | Potency [2] | Potency [3] | Potency [4] | Potency [5] | Potency [6] | Potency [7] | outcome [8]

Cn1cc(S(C)=O)c(=O)c2ccc(F)cc21 (centres undefined)
inactive: Potency [1] | Potency [2] | Potency [3] | Potency [4] | Potency [5] | Potency [6] | Potency [7] | outcome [8]

NC(=O)c1ccc(N)cc1
inactive: Potency [1] | Potency [2] | Potency [3] | Potency [4] | Potency [5] | Potency [6] | Potency [7] | outcome [8]

C[C@H]1C[C@@H](O)CC(C)(C)C1
inactive: Potency [1] | Potency [2] | Potency [3] | Potency [4] | Potency [5] | Potency [6] | Potency [9] | outcome [8]

C/C=C(\C)C#N
inactive: Potency [1] | Potency [2] | Potency [3] | Potency [4] | Potency [5] | Potency [6] | Potency [7] | outcome [8]

CC(=O)N(CC(O)CO)c1c(I)c(C(=O)NCCO)c(I)c(C(=O)NCC(O)CO)c1I (centres undefined)
inactive: Potency [1] | Potency [2] | Potency [3] | Potency [4] | Potency [5] | Potency [6] | Potency [7] | outcome [8]

C[N+](C)(C)CCCCCC[N+](C)(C)C
inactive: Potency [1] | Potency [2] | Potency [3] | Potency [4] | Potency [6] | Potency [9]

CC(=O)Nc1ccc(S(N)(=O)=O)cc1
inactive: Potency [1] | Potency [2] | Potency [3] | Potency [4] | Potency [5] | Potency [6] | Potency [9] | outcome [8]

CCCN1CCCC[C@H]1C(=O)Nc1c(C)cccc1C
inactive: Potency [1] | Potency [2] | Potency [3] | Potency [4] | Potency [5] | Potency [6] | Potency [7] | outcome [8]

O=c1cc(-c2ccccc2)oc2ccccc12
active: Potency [2] 7.97 µM and 12.6 µM | Potency [6] 27.3 µM and 21.6 µM
inactive: Potency [1] | Potency [3] | Potency [4] | Potency [9]

CCCCNC(=O)NCCCC
inactive: Potency [1] | Potency [2] | Potency [3] | Potency [4] | Potency [5] | Potency [6] | outcome [8]

Nc1ccc(S(=O)(=O)Nc2ccnn2-c2ccccc2)cc1
inactive: viability change, negative = cytotoxic [1] -1.42% [at 19 µM] | activity change, negative = inhibition [2] 8.37% [at 23.6 µM] | viability change, negative = cytotoxic [3] 4.16% [at 19 µM] | activity change, negative = cytotoxicity [4] 3.82% [at 19 µM] | activation [6] -2.19% [at 19 µM]

O=C1NC(=O)[C@@]2(CCOc3ccc(F)cc32)N1
inactive: Potency [1] | Potency [2] | Potency [3] | Potency [4] | Potency [9]

CCCCCSCCCCC
inactive: Potency [1] | Potency [2] | Potency [4] | Potency [5] | Potency [6] | Potency [9] | Potency [7] | outcome [8]

C=C1CC[C@H]2C[C@@H]1C2(C)C
inactive: Potency [1] | Potency [2] | Potency [3] | Potency [4] | Potency [9]

COc1ccc2c(c1)CCCC2=O
inactive: Potency [1] | Potency [2] | Potency [3] | Potency [4] | Potency [6] | Potency [9] | Potency [7] | outcome [8]
